Holding throughout (experiment): NCI-60 one-dose screen, 48 h (100 = growth as untreated, 0 = no growth, -100 = all killed)
For test [1], the system named is BT-549 breast. The following applies: 10 µM unless noted.
The test system of test [2] is MDA-MB-435 melanoma. The following applies: 10 µM unless noted.
For test [3], the system named is SW-620 colon. The following applies: 10 µM unless noted.
The test system of test [4] is MCF7 breast. The following applies: 10 µM.
Test [5] relates to HCT-116 colon. Conditions: 10 µM unless noted.
Test [6] concerns HCC-2998 colon. The following applies: 10 µM unless noted.
In test [7] the test system is KM12 colon. The following applies: 10 µM unless noted.

Compounds without any hit were thinned out: in the full panel of roughly 83,000, 20% have a hit.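 In brief: 96-well plates, 48 h treatment, single concentration, percent growth endpoint.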 Unmarked numbers belong to inactive results. Active and inactive are the calls of the source. How the source made its calls: active means growth percent below 10; inactive means the rest.

Take `O=C1/C(=C/c2ccc(O)cc2)COc2ccc(O)cc21`: the growth is 106% in test [1]; 94.8% in test [2]; 87.2% in test [3]; 51.6% in test [4]; 86.1% in test [5]; 108% in test [6]. Moreover, the growth in test [7] is 64.7%.
Regarding `CN1C(=O)N(C)C2(c3ccccc3)n3c(s/c(=C\c4ccccc4)c3=O)=NNC12c1ccccc1` (stereo unspecified), the growth in test [1] is 105%; in test [2], 98.1%; in test [3], 88.6%; in test [4] it was 85.6%; in test [5], 88.3%; in test [6], 110%. In test [7], the growth is 88.2%.
Regarding `COc1ccc2sc(N(Cc3cccnc3)C(=O)c3ccc(C#N)cc3)nc2c1`, the growth is 92.1% in test [1]; 66.5% in test [2]; 90.6% in test [3]; 87% in test [4]; 58.2% in test [5]; 82.6% in test [6]. Besides, in test [7], the growth is 75.8%.
With `CCOC(=O)c1c2c(c(C)n1Cc1ccc(OC)cc1)-c1oncc1CC2`, the growth in test [1] is 104%; in test [2], 120%; in test [3] it was 96.4%; in test [4] it was 97.5%; in test [5] it was 80.2%; in test [6], 106%. Besides, the growth in test [7] was 87.9%.
In the case of `CC(C)CCOc1ccc(-c2n[nH]c(C(F)(F)F)c2-c2cncc(C#N)c2)c(O)c1`, the growth was 6.56% (active) in test [1]; 7.91% (active) in test [2]; 14.3% in test [3]; 2.95% (active) in test [4]; 2.41% (active) in test [5]; 16.2% in test [6]. Also, in test [7], the growth was 7.94% (active).
Consider `COc1ccc(C(=O)Nc2ccc3nc(N4CCCCC4)cc(C)c3c2)cc1OC`, for which the growth in test [1] is 90.6%; in test [2], 88.2%; in test [3] it was 23.7%; in test [4], 80.2%; in test [5], 64.2%; in test [6], 66.5%. In addition, the growth in test [7] was 23.7%.
As for `O=C(CN1C(=O)/C(=C\c2ccc(Cl)cc2)SC1=S)Nc1ncc(Cc2ccc(Cl)cc2)s1`, the growth in test [1] is 113%; in test [2] it was 110%; in test [3] it was 105%; in test [4], 94.8%; in test [5] it was 107%; in test [6], 106%. For the same compound, in test [7], the growth is 101%.
Turning to `O=NN(C(=O)NC1CCC(C(=O)O)CC1)C1CCC(C(=O)O)CC1` (stereo unspecified), the growth is 125% in test [1]; 106% in test [2]; 105% in test [3]; 93% in test [4]; 104% in test [5]; 104% in test [6]. The growth in test [7] is 108%.
With `Cc1cc2c(c(C)c1Cl)C(=O)/C(=C/c1cccc([N+](=O)[O-])c1)O2`, the growth in test [1] was 106%; in test [2] it was 99.5%; in test [3], 104%; in test [4], 66%; in test [5] it was 103%; in test [6], 102%. Moreover, the growth in test [7] is 103%.
Regarding `CCOC(=O)c1cnc2c(C)cccc2c1Nc1ccc(C(C)=O)cc1`, the growth in test [1] was 61.5%; in test [2] it was -63.8% (active); in test [3], -62.2% (active); in test [4] it was -39.7% (active); in test [5], 1.75% (active); in test [6] it was -91% (active). Moreover, the growth in test [7] is -34.7% (active).
On to `Clc1ccc(Oc2ccc(Nc3ncnc4onc(-c5ccccc5)c34)cc2)c(Cl)c1`, for which the growth was 90.2% in test [1]; 103% in test [2]; 99.5% in test [3]; 80.6% in test [4]; 85.4% in test [5]; 103% in test [6]. Besides, in test [7], the growth was 103%.
Take `COc1cc(/C=C2\CN(C)C/C(=C\c3cc(CN4CCOCC4)c(O)c(OC)c3)C2=O)cc(CN2CCOCC2)c1O`: the growth in test [1] is 94%; in test [2], 29.2%; in test [3], 48%; in test [4], 19.5%; in test [5], 21.1%; in test [6] it was 91%. The growth in test [7] is 37.4%.
Regarding `CN(O)c1nc(N(C)O)nc(N2CCOCC2)n1`, the growth in test [1] is 60.5%; in test [2], 42.5%; in test [3], 52.4%; in test [4], 15.9%; in test [5] it was 12.2%; in test [6] it was 40.5%. In addition, the growth in test [7] is 45.8%.
Take `CCCN1CCN(c2ccc3nc(-c4ccc5nc(-c6cc(OC)ccc6OC)[nH]c5c4)[nH]c3c2)CC1`: the growth in test [1] was 96.3%; in test [2], 106%; in test [3] it was -70.2% (active); in test [4] it was -63.3% (active); in test [5] it was -57.3% (active); in test [6] it was 113%. For the same compound, in test [7], the growth was 32.3%.
In the case of `O=C1CCC(N2C(=O)c3cccc(NCCCCCCOc4ccc(Nc5nccc(Nc6ccccc6)n5)cc4)c3C2=O)C(=O)N1` (stereo unspecified), the growth in test [1] is 65.1%; in test [2], 75.9%; in test [3], 91%; in test [4], 66.8%; in test [5], 77.6%; in test [6], 98.4%. In addition, the growth in test [7] is 88.5%.
For `COc1cccc2c1C=C1CCCCC3=Cc4c(OC)cccc4OC13O2`, the growth was 64% in test [1]; -15.8% (active) in test [2]; 27.2% in test [3]; 26.5% in test [4]; 22.1% in test [5]; 71.1% in test [6]. Moreover, the growth in test [7] was 32.3%.
For `COc1cc(C2CC(c3ccc(Nc4nc(NCCO)nc(N5CCOCC5)n4)cc3)=NN2c2cc(Cl)cc(Cl)c2)cc(OC)c1OC` (stereo unspecified), the growth in test [1] was 75.3%; in test [2], 49.6%; in test [3] it was 81.6%; in test [4], 15.3%; in test [5], 33.1%; in test [6], 63.4%. For the same compound, the growth in test [7] is 37.6%.
Take `CC(=Nc1ccccc1)C1=C(O)C(Cc2ccc(F)cc2)NC1=O` (stereo unspecified): the growth in test [1] is 36.8%; in test [2], -53.7% (active); in test [3], 27.4%; in test [4], 16.3%; in test [5], 27.5%; in test [6], 60.4%. In test [7], the growth is 24.5%.

Values taken from PubChem BioAssay (NCI).
